# Measured values published in PubChem BioAssay AID624331 (National Center for Advancing Translational Sciences (NCATS), 2012).
# Records with an inconclusive call do not appear. Unmarked numbers belong to inactive results. Calls follow the shape of the dose curve; as a rule, active = well fitted activation curve with a large enough effect; inconclusive = small, poorly fitted or top-dose-only effect; inactive = no such curve, though single readings can be large or run the other way.
# Test: qHTS assay for re-activators of p53 using a Luc reporter: Hit Validation with no p53 Expressed; also: 0% is about no effect
# Settings: p53-null cells, luciferase reporter counter-screen; series mostly up to 46.1 µM; activity change, positive = activation: at the top concentration
# Outline: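 Without p53 expression, cells (1000/well, Opti-MEM + 10% FBS) were exposed 24 h at 37 deg C to compounds in a 1:5 series from 10 mM stock (top 46.1 µM in well). Luminescent signal read 10 min after Amplite addition; actives flag unspecific activation.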
row,Structure (SMILES),"activity change, positive = activation [%]"
1,CCOC(=O)C1CCN(S(=O)(=O)Cc2ccccc2)C1=O (centres undefined),10.1
2,CN1CCc2c(sc(NC(=O)C3COc4ccccc4O3)c2C(N)=O)C1 (centres undefined),-38.2
3,CC(C)N1C(=O)CN(C2CCCCCC2)C(=O)C1c1ccccc1F (centres undefined),-1.85
4,COc1cccc(NC(=O)c2ocnc2C)c1,-8.41
5,Cc1ccc(C(=O)OCC(=O)NCC2COc3ccccc3O2)cc1 (centres undefined),6.53
6,COc1ccc2c(c1)CCC/C2=N\NC(=O)c1ccoc1C,-0.779
7,C/C(=N\NC(=O)c1cc(C)nc2ccccc12)c1ccccn1,-10.9
8,Cc1cc(C(c2nnnn2Cc2ccccc2)N2CCOCC2)c(C)n1-c1ccc2c(c1)OCO2 (centres undefined),35.8
9,O=C(c1cccc(S(=O)(=O)NCc2ccc3c(c2)OCO3)c1)N1CCCC1,-10.3
10,COc1ccccc1C(=O)NNC(=O)c1cccc(F)c1,15
11,O=C(Nc1cnc2ccccc2c1)C1COc2ccccc2O1 (centres undefined),28.8
12,CC(=O)NC1=C(Nc2ccc(N(C)C)cc2)C(=O)c2ccccc2C1=O,47.3
13,Cc1cccc(-n2c(C)cc(C(=O)NC3CCCCC3)c2C)c1,47.2
14,CC1(C)CC(=O)CC(=O)/C1=N\Nc1c(Cl)cc(Cl)cc1Cl,-30.2
15,O=C(Nc1ccc(COc2ccccc2)cc1)c1cccc([N+](=O)[O-])c1,5.64
16,CCOc1ccc(OCc2cccc(C(=O)N3CCCC3)c2)cc1,0.911
17,O=C(N/N=C/c1cccc(F)c1)NC1CCCCC1,33
18,O=C(NCc1ccco1)c1noc2c1CCCC2,3.62
19,COc1cc(C(=O)NCCc2cn3ccc(C)cc3n2)cc(OC)c1OC,-28.5
20,CC1CC1C(=O)Nc1nc2ccc(S(C)(=O)=O)cc2s1 (centres undefined),46.1

row,Structure (SMILES),"activity change, positive = activation [%]"
1,c1ccc2oc(C3=NNC(=NC4CC4)SC3)cc2c1,-37.4
2,COC(=O)c1cn[nH]c1NC(=S)Nc1ccc(C)cc1Cl,58.3
3,Nc1cccc(-c2nc3ccc(C(=O)c4ccccc4)cc3[nH]2)c1,-22.3
4,COc1ccc(N=C(N)SCc2ccccn2)cc1,12.5
5,COc1ccc(C(=O)N/N=C(\C)c2ccccn2)cc1OC,-5.69
6,COC(=O)Cc1n[nH]c(=S)[nH]c1=O,-10.7
7,NNc1nc(-c2ccccc2)nc2sc3c(c12)CCCC3,29.2
8,O=C(N/N=C/c1sc(=O)[nH]c1-[n+]1ccc2ccccc2c1)c1ccccc1[O-],-12.2
9,CCSc1nnc(SCC(=O)NC2CCCCC2)s1,-56
10,Cc1cc(NC(=O)c2c(F)c(F)c(F)c(F)c2F)no1,1.86
11,COc1ccc2c(=O)c(-c3nc(C)cs3)coc2c1,-21.3
12,CC(OC(=O)c1cnccn1)C(=O)Nc1nc(-c2cccc([N+](=O)[O-])c2)cs1 (centres undefined),-31.6
13,CC1CCN(C(=O)c2cc(-c3ccccc3O)on2)CC1,113
14,CCCCNC(=S)N(Cc1c(C)noc1C)c1ccccc1,-13
15,Cc1ccc(-c2cc(-c3ccccc3Cl)[nH]n2)c(O)c1,32.1
16,O=C(O)c1ccc(N/N=C/c2ccc3ncccc3c2)cc1,-33.2
17,Cc1cnc(C(=O)OCC(=O)Nc2ccc(OCc3ccccc3)cc2)cn1,29.8
18,Nc1c(C(=O)c2ccc(Cl)cc2)oc2ccccc12,-3.51
19,COc1cc(NC(=O)CN2CCCCC2)c(C)cc1[N+](=O)[O-],26.6
